In the library only some 8.7% were active in any assay of this set; here they are far more common.
BAZ2B inh: inhibitors of human BAZ2B bromodomain. 4.4% of 360,000 active. Potency, µM (highest dose often 114 µM), inactives show at the top dose activity change, negative = inhibition, usual class: inhibitors. AlphaScreen BAZ2B-H3K14Ac peptide displacement. Q9UIF8; further: on the % scale 0 is the no-effect control and ±100 the full control effect; nearly all actives have a fitted effect of over 60% in size
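AlphaScreen luminescence quantifies BAZ2B engagement of H3K14Ac peptide; the protein and biotinylated peptide are both at 50 nM final, buffer PBS pH 7.4 with 0.01% Tween-20, all steps at room temperature.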
JMJD2A Tudor inh: JMJD2A Tudor domain (human) inhibition; Potency, µM (top dose mostly 114 µM), without a hit: top-dose activity change, negative = inhibition, hits mostly inhibitors; O75164; 4.4% of 390,000 active; AlphaScreen JMJD2A-Tudor / H3K4me3 peptide binding; further: on the % scale 0 is the no-effect control and ±100 the full control effect; nearly all actives have a fitted effect of over 50% in size
Target sequence (O75164 whole entry, looked up, the tested form may be a part): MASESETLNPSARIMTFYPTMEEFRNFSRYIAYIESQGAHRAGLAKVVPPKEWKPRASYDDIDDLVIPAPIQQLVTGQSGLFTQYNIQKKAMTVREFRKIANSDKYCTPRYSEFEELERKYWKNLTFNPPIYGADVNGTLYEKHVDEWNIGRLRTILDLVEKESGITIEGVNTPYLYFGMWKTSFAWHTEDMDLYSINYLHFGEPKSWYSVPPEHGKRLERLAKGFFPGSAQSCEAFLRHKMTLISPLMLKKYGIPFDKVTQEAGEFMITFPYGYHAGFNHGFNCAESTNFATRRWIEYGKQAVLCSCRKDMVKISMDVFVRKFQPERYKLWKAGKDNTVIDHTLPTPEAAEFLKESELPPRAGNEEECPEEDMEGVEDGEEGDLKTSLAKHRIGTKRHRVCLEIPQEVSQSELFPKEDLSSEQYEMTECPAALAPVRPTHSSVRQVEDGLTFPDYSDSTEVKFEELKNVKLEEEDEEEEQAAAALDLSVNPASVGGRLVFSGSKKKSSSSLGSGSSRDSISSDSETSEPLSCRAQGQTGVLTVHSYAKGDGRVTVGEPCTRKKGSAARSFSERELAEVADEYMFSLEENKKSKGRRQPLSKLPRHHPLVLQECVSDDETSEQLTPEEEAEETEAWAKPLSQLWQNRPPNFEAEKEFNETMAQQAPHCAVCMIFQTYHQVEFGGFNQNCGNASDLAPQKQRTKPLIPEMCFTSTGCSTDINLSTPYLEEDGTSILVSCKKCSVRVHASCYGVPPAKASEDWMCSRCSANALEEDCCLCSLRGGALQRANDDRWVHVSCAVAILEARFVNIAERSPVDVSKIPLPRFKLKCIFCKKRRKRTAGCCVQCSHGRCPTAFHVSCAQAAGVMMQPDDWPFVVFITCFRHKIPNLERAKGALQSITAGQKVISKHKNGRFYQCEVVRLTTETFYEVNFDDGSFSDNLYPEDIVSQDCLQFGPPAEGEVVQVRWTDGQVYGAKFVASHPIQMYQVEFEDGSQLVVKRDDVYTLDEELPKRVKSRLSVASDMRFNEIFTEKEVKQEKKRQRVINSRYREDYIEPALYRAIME
G9a block: inhibitors of human histone lysine methyltransferase G9a | Q96KQ7 | G9a H3K9 monomethylation, AlphaScreen, 2 h | Potency, µM (doses to about 102 µM), for the others: at the top dose activity, negative = inhibition, actives largely listed as inhibitors | 8.8% of 350,000 active; further: on the % scale 0 is the no-effect control and ±100 the full control effect; nearly all actives have a fitted effect of over 75% in size
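Enzyme 20 nM + cpd, 15 min RT; add b-H3K9 pep 500 nM / SAM 20 uM; 2 h RT; anti-H3K9me1 Ab 0.5 ug/mL + SA donor / anti-rabbit acceptor beads 20 ug/mL each, 10 min; AlphaScreen read.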
ALOX12 inh: ALOX12 (human) lipoxygenase inhibition. P18054. purified 12hLO, xylenol orange hydroperoxide absorbance. Potency, µM (highest dose often 108 µM), inactives show at the highest dose activity change, negative = inhibition, actives largely listed as inhibitors. 1.1% of 580,000 active. AID 1671190; further: on the % scale 0 is the no-effect control and ±100 the full control effect
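Purified human 12hLO at 150 nM in 25 mM Hepes, 0.01% Triton X-100, pH 7.0, preincubated 15 min at room temperature with compound. Reaction started with 40 uM arachidonic acid, 30 min at room temperature. Hydroperoxide measured by Fe-xylenol orange, 573/405 nm absorbance ratio.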
HP1b chromo inh: HP1-beta chromodomain-methylated histone interaction inhibition; AlphaScreen HP1-beta / biotin-H3K9me3 peptide binding; AID 540317; Potency, µM (titrated, usually from 114 µM), for inactives: at the top dose activity change, negative = inhibition, actives largely listed as inhibitors; 0.56% of 390,000 active; P83916; further: nearly all actives have a fitted effect of over 70% in size
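HP1-beta protein (50 nM final) preincubated 30 min at room temperature with biotinylated H3(1-18)K9me3 peptide (50 nM) in PBS pH 7.4, 0.01% Tween-20, then compound added for 30 min. AlphaScreen streptavidin donor/nickel chelate acceptor beads (10 ug/mL final), 30 min dark, luminescence read.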
Sfp PPTase inh: Sfp phosphopantetheinyl transferase inhibition. Q9F4F7. Biochemical Sfp PPTase activity, qHTS. Potency, µM, inactives show largest response in the series, negative = inhibition, usual class: inhibitors. 3.5% of 310,000 active;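 further: the enzyme is Sfp with the accession as filed and its product quenches rhodamine fluorescence; 0% = enzyme reaction without inhibitor and -100% = no enzyme wells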
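Step 1, compound plus 15 nM Sfp-PPTase, 15 min, room temperature. Step 2, add rhodamine-CoA (5 uM) and BHQ-2-YbbR (12.5 uM). Step 3, read 525/598 nm fluorescence at 0 and 30 min.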
* = called active by the depositor; ? = inconclusive; / = no result given; [ ] = dose if it differs, or a comment. The call rests on the fitted dose curve; in most records, active means well fitted curve in the direction sought with a large enough effect; inconclusive means small, poorly fitted or top-dose-only effect, or another doubt; inactive means no such curve, though single readings can be large; an effect the other way counts as inactive or inconclusive. Potency means the concentration at half of the fitted maximal effect.

SMILES	BAZ2B inh	JMJD2A Tudor inh	G9a block	ALOX12 inh	HP1b chromo inh	Sfp PPTase inh
O=C(CCN1C(=O)/C(=C/c2ccccc2)SC1=S)NC1CCS(=O)(=O)C1 (centres undefined)	-11%	-22%	58%	-10%	-7%	7%
O=C(NNC(=O)c1cccc(Br)c1)Nc1ccc(Cl)cc1	-10%	13µM*	0%	-7%	?	18%
O=C(Nc1ccc2nn(-c3ccccc3)nc2c1)c1ccc(-c2cccc(Cl)c2)o1	-15%	-22%	14µM*	-18%	84%	/
O=C(O)CCCn1cc(NC(=O)COc2ccc(F)cc2F)cn1	-19%	-9%	-1%	-8%	43%	14%
CC(=O)Nc1cccc(Nc2nc(-c3ccccc3)nc3ccccc23)c1	1%	0%	8%	-17%	34%	7%
Cc1cccc(Nc2nc(NC3CCCC3)nc3c2cnn3-c2ccccc2)c1	/	/	/	13%	/	/
COc1ccc(N2CC(c3nc(-c4ccccn4)no3)CC2=O)cc1OC (centres undefined)	/	/	/	7%	/	/
CCCC1CC(C(=O)NC(C(C)O)C2OC(SC)C(O)C(O)C2O)N(C)C1 (centres undefined)	/	/	/	-24%	/	/
CC(C)(C)c1ccc(OCCC(=O)Nc2ccc(N3CCOCC3)cc2)cc1	/	/	/	2%	/	/
O=C(CC1CCOCC1)NCCc1ccccn1	/	/	/	3%	/	/
COc1ccc(CSc2nnc(Cc3ccc(OCC(C)C)cc3)n2C)cc1Br	/	/	/	-2%	/	/
CC1(C)CC(C)(O)N(Cc2ccccc2)C(=S)N1 (centres undefined)	6%	-2%[57.1 µM]	34%[59 µM]	-20%	-21%	6%
O=C(c1ccc2ccccc2c1)N1CCN(c2ccc([N+](=O)[O-])c(N3CCOCC3)c2)CC1	?	?	?	-2%	?	0%
CC(C)Cc1ccc(CN2C(C)C(=O)N(Cc3cn(Cc4ccco4)nn3)CCS2(=O)=O)cc1 (centres undefined)	/	/	/	14µM*	/	/
O=C(O)CCCNc1cc(N2CCN(C(=O)c3ccco3)CC2)c2noc3c2c1C(=O)c1ccccc1-3	18µM*	35µM*	10µM*	19%	35µM*	-3%
COC(=O)c1c(C)oc2c1cc(NS(=O)(=O)c1ccc(C(=O)O)cc1)c1ccccc12	?	-32%	35µM*	4%[57.4 µM]	1%	-19%
CN(C)c1ccc(Nc2nc3ccccc3n3nnnc23)cc1	3.5µM*	7.9µM*	3.2µM*	?	?	/
COc1ccccc1N1CCN(S(=O)(=O)c2cc3c(cc2C)NC(=O)CO3)CC1	-29%	-31%	79µM*	-2%	18%	4%
COc1cc(NC(=S)NC(=O)c2ccccc2F)ccc1NC(=O)c1ccco1	1%	?	7.9µM*	-11%	?	-51%
CC(=O)Nc1ccc(NC(=O)CSc2ccc(-c3cccs3)nn2)cc1	-11%	-6%	10%	-3%	20%	-17%
CCCC(=O)N1C[C@@H](CO)[C@H](c2nc(-c3ccncc3)no2)C1	/	/	/	51%	/	/
CN(C)/C=C1\NC(=S)N(c2ccc(Cl)cc2)C1=O	?	45µM*	5.6µM*	?	?	32µM*
COc1cc(/C=N/Nc2nncn2N)ccc1OCc1c(C)no[n+]1[O-]	-4%	-2%	/	?	56%	71µM*
Cc1c(CCNC(=O)c2ccc(Br)o2)sc2nc(-c3ccc(F)cc3)nn12	-23%	50µM*	-5%[59 µM]	-27%	24%	/
O=C(NCc1ccncc1)C(=O)C1C(=O)Nc2ccccc21 (centres undefined)	?	?	-48%	0%	-4%	7%
SMILES	BAZ2B inh	JMJD2A Tudor inh	G9a block	ALOX12 inh	HP1b chromo inh	Sfp PPTase inh
CN1C2=CC=CC=CC2=[N+](C)C12C=CC(=[N+]([O-])[O-])C=C2[N+](=O)[O-] (centres undefined)	35µM*	-28%	32µM*	-8%	?	-15%
CCC(C)[C@H](NC(=O)NCc1ccccc1F)C(=O)O (some centres undefined)	/	/	/	-26%	/	/
COc1ccccc1/C=N/N1C(=O)C(CC(=O)Nc2ccc([N+](=O)[O-])cc2OC)SC1=Nc1cccc(C)c1C (centres undefined)	?	/	/	-14%	/	-4%
O=C(NC1CCS(=O)(=O)C1)C1CCCCN1S(=O)(=O)c1ccc(Cl)cc1 (centres undefined)	3%	-16%	28µM*	-14%[57.4 µM]	18%	-22%
O=C1CC2(CCN(C(=O)c3ccc4c(c3)OCO4)CC2)Oc2ccccc21	/	/	/	20%	/	/
COCC(=O)N[C@H](C)c1onc(C)c1C(=O)O	/	/	/	-22%[176 µM]	/	/
COc1ccccc1CNC(=O)CSc1ccc(-c2ccccn2)nn1	8.9µM*	32µM*	8%	8%	23%	-6%
COC(=O)c1sc2nc(CSc3nc4ccc(C)cc4[nH]3)[nH]c(=O)c2c1C	13%	-24%	?	32%	14%	-6%
O=C1NC2(CCN(Cc3ccsc3)C2)OCc2ccccc21 (centres undefined)	/	/	/	16%[176 µM]	/	/
O=C(COC(=O)c1cn(-c2ccccc2)nc1-c1ccccc1)c1cccc([N+](=O)[O-])c1	-2%	-18%	?	?	-7%	-4%
CNC(=O)[C@@H]1CN(S(=O)(=O)c2c(C)noc2C)C[C@H]1C1CCN(C)CC1	/	/	/	7%	/	/
C#CCN(C[C@H]1[C@H](OC(=O)NCC2CCCCC2)[C@H](OC(=O)NCC2CCCCC2)C[C@H]2C(=O)N(c3ccccc3)C(=O)[C@@H]12)S(=O)(=O)c1ccc(C)cc1	/	/	/	45µM*	/	/
CCc1cc(C(=O)Nc2cc(S(=O)(=O)N(CC)CC)ccc2N2CCN(C)CC2)sc1C	-10%	-20%	35µM*	?	49%	/
Cc1ccc(-c2cnoc2NC(=O)CSc2nc(-c3ccccc3)cc(=O)[nH]2)cc1	/	/	/	-52%	/	/
COc1cccc(CN2Cc3cc(NS(=O)(=O)c4ccccc4)ccc3OCC2=O)c1OC	/	/	/	10µM*	/	/
Cc1cc(NS(=O)(=O)c2ccc(NC(=O)/C=C/c3ccc(C)o3)cc2)nc(C)n1	-28%	22µM*	8.9µM*	-12%	-26%	3.5µM*
CCOc1ccc(C(C)NC(=O)CC2Sc3ccccc3NC2=O)cc1OCC (centres undefined)	/	/	/	-19%	/	/
Oc1ccc2ccccc2c1CN1CCN(c2ccccc2F)CC1	10%	-6%	28µM*	45µM*	73%	6%
O=[N+]([O-])c1c(NCCCO)cc(SCc2ccco2)c2nonc12	?	-28%	8.9µM*	?	5%	22µM*
O=C(O)c1[nH]c2ccccc2c1NS(=O)(=O)c1ccc(F)cc1	?	-21%	71µM*	12%	2%	7%
COCc1nc(C2CCN(C(=O)CCc3c[nH]c4ccccc34)C2)no1 (centres undefined)	/	/	/	3%	/	/
CCCCCCCNC(=O)CCC(=O)NCCC(C)C	/	/	/	6%	/	/
COc1ccc(CC(=O)N/N=C/c2ccc(-c3cccc(C(=O)O)c3)o2)cc1OC	-39%	-25%	40µM*	1%	10%	14µM*
O=C(COC(=O)c1ccccc1Nc1ccccc1)NCc1ccccc1	3%	1%	50µM*	8%	46%	10%
